Data on 13 compounds can be found in ChEMBL document CHEMBL2218924, “A broad activity screen in support of a chemogenomic map for kinase signalling research and drug discovery” (Biochem J, 2013).

Experiment [1] has as its target T1, Tyrosine-protein kinase Mer (Homo sapiens) (UniProt Q12866).
T1 sequence (whole entry): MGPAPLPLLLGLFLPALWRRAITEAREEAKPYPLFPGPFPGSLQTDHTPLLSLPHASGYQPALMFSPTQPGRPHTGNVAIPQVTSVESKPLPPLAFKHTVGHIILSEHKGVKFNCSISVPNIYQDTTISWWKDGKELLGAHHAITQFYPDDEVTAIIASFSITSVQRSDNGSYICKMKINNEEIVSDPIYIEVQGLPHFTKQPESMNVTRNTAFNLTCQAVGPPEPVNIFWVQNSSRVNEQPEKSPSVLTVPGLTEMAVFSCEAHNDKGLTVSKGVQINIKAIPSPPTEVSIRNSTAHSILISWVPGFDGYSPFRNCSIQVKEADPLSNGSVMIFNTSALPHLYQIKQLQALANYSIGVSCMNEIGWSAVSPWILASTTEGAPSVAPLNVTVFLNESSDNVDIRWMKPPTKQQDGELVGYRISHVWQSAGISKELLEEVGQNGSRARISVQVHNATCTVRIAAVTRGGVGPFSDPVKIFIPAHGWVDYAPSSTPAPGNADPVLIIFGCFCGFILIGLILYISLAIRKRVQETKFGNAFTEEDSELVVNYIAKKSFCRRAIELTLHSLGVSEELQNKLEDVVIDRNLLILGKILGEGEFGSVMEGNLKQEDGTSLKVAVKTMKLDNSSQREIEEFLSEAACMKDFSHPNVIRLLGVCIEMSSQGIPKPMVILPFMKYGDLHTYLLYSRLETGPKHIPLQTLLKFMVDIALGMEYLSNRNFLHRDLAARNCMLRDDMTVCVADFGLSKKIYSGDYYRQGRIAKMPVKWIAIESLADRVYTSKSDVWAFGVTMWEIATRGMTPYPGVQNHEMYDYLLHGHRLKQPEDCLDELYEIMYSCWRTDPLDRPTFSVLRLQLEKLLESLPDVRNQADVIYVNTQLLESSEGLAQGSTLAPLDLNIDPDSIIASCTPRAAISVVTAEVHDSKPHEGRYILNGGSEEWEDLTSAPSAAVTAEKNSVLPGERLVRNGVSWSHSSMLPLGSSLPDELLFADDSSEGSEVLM
The conditions noted are these: at 10 µM.

For experiment [2], the target named is Serine/threonine-protein kinase 24 (Homo sapiens) (UniProt Q9Y6E0). The conditions noted are these: at 1 µM.
Experiment [3] has the same target. Particulars: at 10 µM.
The target in experiment [4] is T1, Tyrosine-protein kinase Mer (Homo sapiens). The conditions noted are these: at 1 µM.
For experiment [5], the target named is Hepatocyte growth factor receptor (Homo sapiens) (UniProt P08581). The conditions noted are these: at 1 µM.
For experiment [6], the target named is MAP kinase-interacting serine/threonine-protein kinase 2 (Homo sapiens) (UniProt Q9HBH9). Particulars: at 1 µM.
Experiment [7] shares this target. The conditions noted are these: at 10 µM.
For experiment [8], the target named is T2, Serine/threonine-protein kinase 3 (Homo sapiens) (UniProt Q13188).
T2 sequence (whole entry): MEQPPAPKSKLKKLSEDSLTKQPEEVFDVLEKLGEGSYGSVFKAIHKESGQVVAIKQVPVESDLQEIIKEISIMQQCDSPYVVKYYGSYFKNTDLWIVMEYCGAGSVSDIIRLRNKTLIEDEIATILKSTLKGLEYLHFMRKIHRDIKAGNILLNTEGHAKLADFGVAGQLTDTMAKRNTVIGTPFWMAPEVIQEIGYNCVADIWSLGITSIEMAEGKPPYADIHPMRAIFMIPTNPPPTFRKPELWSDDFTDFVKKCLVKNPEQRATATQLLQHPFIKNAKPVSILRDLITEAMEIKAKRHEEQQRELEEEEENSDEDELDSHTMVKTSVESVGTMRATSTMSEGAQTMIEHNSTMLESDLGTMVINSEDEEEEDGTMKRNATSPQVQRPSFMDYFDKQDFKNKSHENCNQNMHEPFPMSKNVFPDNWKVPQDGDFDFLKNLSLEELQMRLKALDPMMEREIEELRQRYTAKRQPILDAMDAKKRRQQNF
The conditions noted are these: at 10 µM.

Experiment [9] has as its target Hepatocyte growth factor receptor (Homo sapiens) (UniProt P08581). The conditions noted are these: at 10 µM.

Serine/threonine-protein kinase 24 (Homo sapiens), sequence (Q9Y6E0 whole entry, looked up): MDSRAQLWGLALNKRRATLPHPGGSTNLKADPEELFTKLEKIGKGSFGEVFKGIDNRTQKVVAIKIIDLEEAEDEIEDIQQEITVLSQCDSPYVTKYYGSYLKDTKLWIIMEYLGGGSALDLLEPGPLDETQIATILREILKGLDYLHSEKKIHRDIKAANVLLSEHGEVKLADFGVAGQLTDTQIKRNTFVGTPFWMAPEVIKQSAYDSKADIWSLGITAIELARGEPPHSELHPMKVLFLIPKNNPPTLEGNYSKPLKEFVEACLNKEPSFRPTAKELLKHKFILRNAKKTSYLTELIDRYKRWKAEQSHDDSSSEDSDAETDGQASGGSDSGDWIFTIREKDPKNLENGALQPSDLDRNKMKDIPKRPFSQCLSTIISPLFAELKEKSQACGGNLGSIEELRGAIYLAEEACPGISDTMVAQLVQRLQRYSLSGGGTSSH
MAP kinase-interacting serine/threonine-protein kinase 2 (Homo sapiens), sequence (Q9HBH9 whole entry, looked up): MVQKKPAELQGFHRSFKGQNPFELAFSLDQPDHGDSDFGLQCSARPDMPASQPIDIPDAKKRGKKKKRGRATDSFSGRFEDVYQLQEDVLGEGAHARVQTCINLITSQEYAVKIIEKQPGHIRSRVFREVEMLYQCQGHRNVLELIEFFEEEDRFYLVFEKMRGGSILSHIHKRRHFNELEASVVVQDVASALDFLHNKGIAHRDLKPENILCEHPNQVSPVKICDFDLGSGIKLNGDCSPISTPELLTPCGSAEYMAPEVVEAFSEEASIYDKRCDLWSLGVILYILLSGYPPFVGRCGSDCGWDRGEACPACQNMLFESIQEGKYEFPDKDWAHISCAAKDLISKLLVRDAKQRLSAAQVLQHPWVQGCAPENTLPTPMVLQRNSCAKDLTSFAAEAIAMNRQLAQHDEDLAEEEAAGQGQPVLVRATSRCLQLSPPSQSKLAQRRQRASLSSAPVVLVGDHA
Hepatocyte growth factor receptor (Homo sapiens), sequence (P08581 whole entry): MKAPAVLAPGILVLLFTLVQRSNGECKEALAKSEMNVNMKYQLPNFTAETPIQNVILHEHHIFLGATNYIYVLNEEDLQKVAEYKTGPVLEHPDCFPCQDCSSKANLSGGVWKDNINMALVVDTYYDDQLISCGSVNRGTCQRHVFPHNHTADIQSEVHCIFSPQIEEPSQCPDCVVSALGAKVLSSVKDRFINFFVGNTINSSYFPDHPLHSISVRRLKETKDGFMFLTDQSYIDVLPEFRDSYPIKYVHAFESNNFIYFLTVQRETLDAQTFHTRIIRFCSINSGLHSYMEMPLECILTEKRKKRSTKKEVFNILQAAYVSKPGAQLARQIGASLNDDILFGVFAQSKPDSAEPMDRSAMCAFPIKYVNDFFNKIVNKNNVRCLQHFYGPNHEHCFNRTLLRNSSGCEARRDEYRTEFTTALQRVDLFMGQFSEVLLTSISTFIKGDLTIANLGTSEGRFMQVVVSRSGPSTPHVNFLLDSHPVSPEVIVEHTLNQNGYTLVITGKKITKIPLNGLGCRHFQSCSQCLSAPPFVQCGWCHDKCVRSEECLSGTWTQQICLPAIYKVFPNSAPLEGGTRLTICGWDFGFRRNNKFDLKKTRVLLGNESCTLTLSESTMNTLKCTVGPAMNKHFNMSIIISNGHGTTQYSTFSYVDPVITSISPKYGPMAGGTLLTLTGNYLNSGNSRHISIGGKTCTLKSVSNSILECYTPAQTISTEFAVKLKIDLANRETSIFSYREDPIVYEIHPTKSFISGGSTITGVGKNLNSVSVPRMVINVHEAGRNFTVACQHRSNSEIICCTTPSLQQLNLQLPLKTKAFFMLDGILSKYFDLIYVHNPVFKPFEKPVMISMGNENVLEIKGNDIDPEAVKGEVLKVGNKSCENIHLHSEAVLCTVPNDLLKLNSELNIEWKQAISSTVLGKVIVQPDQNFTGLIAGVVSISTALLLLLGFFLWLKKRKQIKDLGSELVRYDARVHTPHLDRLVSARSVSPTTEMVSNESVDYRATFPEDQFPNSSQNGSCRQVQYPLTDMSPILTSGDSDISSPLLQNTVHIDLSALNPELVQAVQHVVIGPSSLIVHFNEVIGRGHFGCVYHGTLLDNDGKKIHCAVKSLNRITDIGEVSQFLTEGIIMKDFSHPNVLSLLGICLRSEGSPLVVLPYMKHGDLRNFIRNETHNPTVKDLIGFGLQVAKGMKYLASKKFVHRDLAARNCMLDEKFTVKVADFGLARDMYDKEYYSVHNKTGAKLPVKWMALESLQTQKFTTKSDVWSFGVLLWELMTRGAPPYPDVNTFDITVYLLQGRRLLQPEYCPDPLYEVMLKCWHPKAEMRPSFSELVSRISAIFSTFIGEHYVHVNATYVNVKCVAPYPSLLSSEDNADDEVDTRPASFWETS

As for `O=S(=O)(c1cccc2cnccc12)N1CCCNCC1`, in experiment [1], the residual activity was 77%.

With `COc1ccc2c(c1)c(C1=C(c3c[nH]c4ccccc34)C(=O)NC1=O)cn2CCCN(C)C`, the residual activity in [2] stood at 21%; in experiment [3], 5%; in experiment [4], 81%; in experiment [1] it was 10%; in [5], 111%; in [6] it was 105%. The residual activity in experiment [7] amounted to 82%.

In the case of `COc1ccc(CNC(=O)Nc2ncc([N+](=O)[O-])s2)cc1`, the residual activity in [2] stood at 69%; in experiment [3], 80%.

Turning to `CC(C)[C@H](CO)Nc1nc(Nc2cc(N)cc(Cl)c2)c2ncn(C(C)C)c2n1`, the residual activity was found to be 60% in [8]; 78% in experiment [2]; 26% in [3]; 22% in [4]; 2% in experiment [1]; 74% in [5]. Also, the residual activity in experiment [9] was 13%; in experiment [6] it was 94%; in experiment [7], 75%.

Regarding `COc1ccc(Cl)cc1NC(=O)Nc1cc(C)nc2ccccc12`, the residual activity was 70% in experiment [2], 83% in experiment [3], 89% in experiment [5] and 80% in experiment [9].

For `O=c1cc(N2CCOCC2)oc2c1ccc1ccccc12`, the residual activity in [2] amounted to 70%; in experiment [3], 82%; in experiment [4], 105%; in [1], 83%; in experiment [9], 133%; in experiment [6], 100%. Besides, the residual activity in experiment [7] was determined as 93%.

`N#C/C(=C\c1ccc(O)c(O)c1)C(=O)NCc1ccccc1`: the residual activity in experiment [2] came to 82%; in experiment [3], 65%; in [5], 103%; in experiment [9] it was 73%; in [7] it was 83%.

With `Nc1ncnc2c1cnn2-c1ccccc1`, the residual activity in experiment [8] turned out to be 93%; in [2], 68%; in [3], 84%; in [4], 101%; in [1] it was 92%; in experiment [5] it was 98%. In addition, the residual activity amounted to 85% in experiment [9], 56% in experiment [6] and 22% in [7].

Take `CCN1/C(=C/C(C)=O)Sc2ccc(OC)cc21`: the figures for the residual activity in experiment [2] and in [3] were 69% and 74%, respectively.

Regarding `Nc1nccc(-c2c(-c3ccc(F)cc3)ncn2C2CCNCC2)n1`, the residual activity turned out to be 82% in [2]; 82% in experiment [3]; 67% in experiment [4]; 24% in [1]; 114% in [5]; 82% in [9]. The residual activity in experiment [7] is 82%.

Turning to `O=S(=O)(NCCNC/C=C/c1ccc(Br)cc1)c1cccc2cnccc12`, the residual activity came to 78% in experiment [2], 52% in [3] and 25% in [1].

For the compound `NC(=O)c1cccc(-c2cc(Nc3ccc(OC(F)(F)F)cc3)ncn2)c1`, the residual activity is 74% in [2], 93% in experiment [3], 91% in experiment [6] and 54% in experiment [7].

On to `O=C(c1ccccc1)c1ccc(N2CCOCC2)cc1O`, for which the residual activity in [8] was 95%; in [2], 86%; in experiment [3] it was 68%; in [1], 85%; in [5], 86%; in experiment [9], 66%. Further, the residual activity in [7] turned out to be 80%.
